Data published in PubChem BioAssay AID588492 (Sanford-Burnham Center for Chemical Genomics, 2011).
About 2,300 (0.64%) of roughly 360,000 compounds were called active.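 The calls were made as follows: active = compounds giving at least 50% protection of heart cells from peroxide-induced death in the single-dose screen, raw or plate-pattern-corrected value; inactive = the rest.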 Only a selection was taken, and actives are over-represented in it overall.

Experiment: H9c2 cardiomyocyte survival under peroxide injury – uHTS, H9c2 cells, ATPLite luminescence, primary screen (AID 588492);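 also: 0% = DMSO wells with peroxide and 100% = DMSO wells without peroxide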
Details: H9c2 cardiomyocytes, 2 h, at 20 µM, stronger effect = higher value

Compound	protection from H2O2 cell death
COc1cccc(/C=C/C(=O)OCC(=O)N2CCN(c3ccccc3)CC2)c1	2% (inactive)
COc1cc2[nH]c(O)c(C=O)c2cc1OC	4.5% (inactive)
COc1ccc(-n2c(SCC(=O)OC(C)C)nnc2-c2ccccn2)cc1	4% (inactive)
Oc1c(C(c2ccccn2)N2CCOCC2)ccc2cccnc12 (stereo not drawn)	64.9% (active)
Cc1cc(C(F)F)nn1CC(=O)NC1CCCCCC1	-3.7% (inactive)
CCC(C)(C)NC(=O)C(c1ccccn1)N(C(=O)c1csnn1)c1ccccc1 (stereo not drawn)	1.1% (inactive)
NC(=O)c1ccccc1N=Cc1ccc2ccccc2c1	0.6% (inactive)
C[C@H]1Cn2cnc(C(=O)N[C@@H](Cc3c[nH]c4ccccc34)C(=O)OC(C)(C)C)c2C(=O)N1	99.5% (active)
CC1=C/C(=N\S(=O)(=O)c2ccccc2)C(C(C)C)=CC1=O	63.7% (active)
N#Cc1ccsc1NC(=O)CN1CCN(S(=O)(=O)c2cc(Cl)ccc2Cl)CC1	8.3% (inactive)
CC(=O)Nc1cccc(-c2cc(NC=O)c3ncc(-c4ccc(F)c(Cl)c4)n3c2)c1	47.5% (inactive)
O=C(OCC(=O)N1CCN(c2ccccc2)CC1)c1ccc([N+](=O)[O-])s1	-0.2% (inactive)
COc1ccc(NC(=O)CCS(=O)(=O)c2cc3c(cc2Cl)NC(=O)CO3)cc1OC	7.8% (inactive)
Fc1ccc(-c2ccc(-c3nn4c(-c5ccco5)nnc4s3)o2)cc1	98.7% (active)
CC(C)CNC(=S)NNC(=O)c1ccccc1OC(F)F	-3.4% (inactive)
COc1cc(OC)nc(N/N=C(\c2ccccc2)c2ccncc2)n1	-2.9% (inactive)
CC(=O)c1ccc(-c2cnc3c(NC=O)cc(-c4cccc(NS(C)(=O)=O)c4)cn23)cc1	64.4% (active)
CC(C)(C)c1ccc(NC(=O)COC(=O)CCc2nc3ccccc3c(=O)[nH]2)cc1	36.5% (inactive)
COc1cccc(-c2cnc3c(NC(C)=O)cc(-c4cccc(NC(C)=O)c4)cn23)c1	41.9% (inactive)
COc1ccc(-n2cc(-c3ccccc3)c3c(=S)nc[nH]c32)cc1	72.3% (active)

Compound	protection from H2O2 cell death
O=c1[nH]nc(Cc2ccccn2)c2ccccc12	84.4% (active)
CCN(CC)CCNc1ccc(Cl)cc1[N+](=O)[O-]	9.1% (inactive)
O=C(NCCN1C(=O)S/C(=C\c2cccnc2)C1=O)c1ccc(S(=O)(=O)N2CCCC2)cc1	0.9% (inactive)
Cc1ccc(C(=O)N(CC(=O)NC2CCCC2)c2ccc(F)cc2)s1	-2.3% (inactive)
COC(=O)c1ccc(C(NC(=O)OCc2ccccc2)/C(F)=C/[C@@H](C)C(=O)O)cc1 (stereo partly drawn)	1.8% (inactive)
CCOC(=O)c1cc(-c2nnc(-c3cc(OC)c(OC)c(OC)c3)o2)c(C)nc1C	119% (active)
O=C(NCCc1ccc(Cl)cc1)c1cccc(N2CCCC2=O)c1	-1.2% (inactive)
O=c1cc(CN2CCN(S(=O)(=O)/C=C/c3ccccc3)CC2)c2ccc(O)cc2o1	24.9% (inactive)
COc1ccc(S(=O)(=O)NC(=O)C2(C)CCN2C(=O)COc2ccc(Cl)cc2)cc1 (stereo not drawn)	5.6% (inactive)
Cc1ccc(S(=O)(=O)/N=C2\C=C(NS(=O)(=O)c3ccc(C)cc3)C(=O)c3ccccc32)cc1	-17.9% (inactive)
Cc1ccc2nc3c(cc(C(=O)NCCc4ccccc4)c(=N)n3CC3CCCO3)c(=O)n2c1 (stereo not drawn)	5.6% (inactive)
COC(=O)c1c(C(=O)OC)c2n(c1C)CCS2	-0.3% (inactive)
COc1ccccc1Nc1ncnc2c1oc1ccccc12	7.1% (inactive)
CN1CCN(c2ccc(CNS(=O)(=O)c3cccc(F)c3)cc2)CC1	7.1% (inactive)
Nc1nonc1-n1nnc(C(=O)N/N=C/c2cc(Br)ccc2O)c1CSC1=NCCS1	56.9% (active)
Cc1occc1C(=O)N/N=C/c1ccc(-c2cccc([N+](=O)[O-])c2)o1	16.2% (inactive)
Cc1cc(C)c2nc(N3CCC(C(=O)NCCN4CCOCC4)CC3)sc2c1	-1.3% (inactive)
COc1ccc(NC(=O)c2cc3nc(-c4ccccc4)cc(C)n3n2)cc1OC	36.7% (inactive)
O=S(=O)(Nc1ccccn1)c1cccc(S(=O)(=O)c2ccc(Cl)cc2)c1	-4.1% (inactive)
O=C(NN=Cc1ccccc1O)C(=O)NN=Cc1ccccc1O	53.6% (active)

Compound	protection from H2O2 cell death
O=C(Nc1ccc(C(=O)O)cc1)/C(=C/c1ccc([N+](=O)[O-])cc1)NC(=O)c1ccccc1	4.6% (inactive)
O=c1c2ccccc2ncn1/N=C/c1ccccc1	-10.6% (inactive)
CCNC(=O)c1sccc1-n1cccc1	5% (inactive)
COc1ccc(-c2nc3n(c2Br)CCC3)cc1	-13.5% (inactive)
c1ccc(-c2cc(-c3nnc4sc(-c5ccccn5)nn34)[nH]n2)cc1	63.3% (active)
COc1ccc(C(O)c2nc(-c3ccc4c(c3)OCO4)cs2)cc1 (stereo not drawn)	-5.3% (inactive)
CCN(CC)CCn1c(/N=C/c2cc(Br)ccc2O)nc2ccccc21	32.2% (inactive)
Cc1ccc(OCCNC(=O)CCNS(=O)(=O)c2ccc(Br)cc2)cc1	-2.6% (inactive)
COc1cc(NC(=O)COC(=O)c2ccc([N+](=O)[O-])s2)cc(OC)c1OC	41.6% (inactive)
Cc1ccc(OCCOCCOc2ccc(Br)cc2/C=N\NC(=O)c2ccncc2)cc1	6.5% (inactive)
CSCCC(c1nnnn1Cc1ccccc1)N1CCN(C/C=C/c2ccccc2)CC1 (stereo not drawn)	-2% (inactive)
Cc1nn(-c2ccccc2)c(C)c1/C=N/NC(=O)CSc1nc2ccccc2c(=O)n1-c1ccccc1	22.5% (inactive)
Cc1cccnc1C(NC(=O)C1CCN(Cc2ccc(Cl)c(Cl)c2)CC1)c1ccc(Cl)cc1 (stereo not drawn)	4.5% (inactive)
Cc1ccc(S(=O)(=O)N2CCCCC2)cc1NC(=O)c1cccnc1	12% (inactive)
O=[N+]([O-])c1cc(Cl)cc(/C=N/NC(=S)Nc2cc(S(=O)(=O)N3CCOCC3)ccc2Cl)c1O	-20.3% (inactive)
CN(C)S(=O)(=O)c1ccc(NC(=O)COC(=O)c2n[nH]c3ccccc23)cc1	-11.7% (inactive)
Cc1cc(C)c(S(=O)(=O)c2ccc(F)cc2C)c(=O)[nH]1	11.1% (inactive)
Cc1ccc(S(=O)(=O)NCCC(=O)NNC(=O)C2COc3ccccc3O2)cc1 (stereo not drawn)	-3.1% (inactive)
